Source: PubChem (University of Kansas High Throughput Screening Laboratory)
Pf apPOL inh = Pf-apPOL DNA polymerase inhibition; AID 1794808; actives 0.25% (n = 210,000); inhibition, % at 10 µM; Recombinant Pf-apPOL, molecular beacon fluorescence, 1.5 h
mHTT CaM bind = inhibitors of human mutant huntingtin-calmodulin interaction; P42858; actives 3.6% (n = 190,000); AlphaScreen His-mHTT/GST-CaM binding, luminescence; AID 1671202; inhibition, % at 15 µM;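 also: 0% = both proteins with DMSO and 100% = one protein alone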
Starred values were filed as active, the others as inactive; ! = not active in a repeat. Only some compounds are listed: those with a hit (about 3.6% of all), similar ones and a draw of the others. Rule as the data show it: active = inhibition above about 50%; inactive = the rest.

`COc1ccc(NCC(O)Cn2c(C)c(C)c3ccccc32)cc1` (stereo not given) gave Pf apPOL inh 2 and mHTT CaM bind 57*.
For COc1cc(OC)c2ccc(=O)oc2c1C(CC(=O)N1CCCCC1)c1ccc2c(c1)OCO2 (stereo not given) the results were Pf apPOL inh -6 and mHTT CaM bind 37.
CC(=O)c1ccc(N=Cc2nc(-c3ccc(Br)cc3)oc2O)cc1 was read as Pf apPOL inh -5 and mHTT CaM bind 1.
For COc1cc(/C=C2\C(=O)Nc3ccc(Br)cc32)cc(Cl)c1O the results were Pf apPOL inh -38 and mHTT CaM bind 100*.
`Cc1cc2c(cc1C)CSC1(CC(C)(C)CC1C)SC2` (stereo not given) gave Pf apPOL inh -1.
Screening Cc1nc(N2CCC(C(=O)NCc3cc(F)cc(F)c3)CC2)c2c(C)scc2n1 returned Pf apPOL inh -6 and mHTT CaM bind 2.
Screening CCCCCCN1C[C@@H](n2cc(C3CC3)nn2)[C@H](O)C[C@@H]1c1ccc(C)cc1 returned Pf apPOL inh 5 and mHTT CaM bind 29.
For O=C(O)c1cc(N2C(=O)C3C4C=CC(C5CC45)C3C2=O)ccc1Cl (stereo not given) the results were Pf apPOL inh 63* and mHTT CaM bind 4.
Screening COc1ccc(OC)c(NC(=O)COc2ccccc2Cl)c1 returned Pf apPOL inh 10 and mHTT CaM bind 4.
O=C(NCCCn1ccnc1)c1cc(-c2ccc3c(c2)OCO3)on1 was read as Pf apPOL inh 2 and mHTT CaM bind 6.
`O=C(CCc1nc2ccccc2n(Cc2c(F)cccc2Cl)c1=O)NCc1ccccc1` gave Pf apPOL inh -7 and mHTT CaM bind 55*.
Screening COc1ccccc1NC(=O)c1csc(-c2ccc(C)n2C)n1 returned Pf apPOL inh -2 and mHTT CaM bind 7.
CCC(=O)Nc1cc(C(=O)NCc2cc(F)cc(F)c2)c2ccc(C)nc2c1 was read as Pf apPOL inh 0 and mHTT CaM bind 54*.
c1ccc(C2=NNC(c3ccccc3)=NN2)cc1 was read as Pf apPOL inh 99*! and mHTT CaM bind 24.
CCn1cnc2ccc(-c3noc(Cc4c[nH]c5ccccc45)n3)cc21 was read as Pf apPOL inh -5 and mHTT CaM bind 99*.
Screening O=C(NCc1ccc(F)cc1)C1CCCN(c2cnn(Cc3ccccc3)c(=O)c2)C1 (stereo not given) returned Pf apPOL inh -3 and mHTT CaM bind 6.
Screening CCCC(=O)Nc1ccc(NC(=O)Cc2ccccc2)cc1 returned Pf apPOL inh -6 and mHTT CaM bind 1.
`CCNC(=O)c1cc2sc(C)cc2n1CC` gave Pf apPOL inh -6 and mHTT CaM bind -2.
`CCOc1ccc(/C=C2\C(=O)ON=C2C)cc1OC` gave Pf apPOL inh 1 and mHTT CaM bind 64*.
COc1ccc(Cl)cc1N1CCN(C(=O)CC(C)C)C(C)C1=O (stereo not given) was read as Pf apPOL inh 0 and mHTT CaM bind -9.
Screening CC(=O)NC(c1ccccc1C)c1ccc2cccnc2c1O (stereo not given) returned Pf apPOL inh 14 and mHTT CaM bind 100*.
`CCn1cnc2cc(NCc3ccc(Cl)cc3)ccc21` gave Pf apPOL inh -3 and mHTT CaM bind 30.
`CCN1CCN(CC(O)COCC23CC4CC(CC(C4)C2)C3)CC1` (stereo not given) gave Pf apPOL inh 3 and mHTT CaM bind 2.
Screening OC(CN1CCN(c2ccc(Cl)cc2)CC1)c1ccc2c(c1)CCN2 (stereo not given) returned Pf apPOL inh -6 and mHTT CaM bind 0.
For Cc1cc(I)cc2c1NC(c1ccc(F)cc1)C1CC=CC21 (stereo not given) the results were Pf apPOL inh 0 and mHTT CaM bind 54*.
Screening Cc1ccc(NC(=O)N2CCC3(CC2)Nc2cc(F)ccc2-n2cccc23)c(C)c1 returned Pf apPOL inh 0 and mHTT CaM bind 40.
Screening O=C1C[C@H]2C=CCc3cccc(c32)CN1Cc1ccc(F)cc1 returned Pf apPOL inh -8 and mHTT CaM bind 32.
`CCN(CC)c1ncc2c(n1)CCC(C(=O)NCc1cccc(OC)c1)C2` (stereo not given) gave Pf apPOL inh -12 and mHTT CaM bind 3.
`O=C(NCCc1csc(C2CCN(C(=O)C3CCCC3)CC2)n1)C1CCC1` gave Pf apPOL inh -3 and mHTT CaM bind -1.
`COc1ccc(N2CCN(CC(O)COc3ccccc3C(C)(C)C)CC2)cc1` (stereo not given) gave Pf apPOL inh 2 and mHTT CaM bind 71*.
O=C(COC(=O)c1ccc(O)cc1O)c1ccc(-c2ccccc2)cc1 was read as Pf apPOL inh -13 and mHTT CaM bind 16.
COc1cccc(NC(=O)N2CC3CCCN3c3ccccc32)c1 (stereo not given) was read as Pf apPOL inh -3 and mHTT CaM bind 73*.
Screening O=C(Nc1ccccc1)c1cnc(-c2ccc(F)cc2)nc1-c1ccncc1 returned Pf apPOL inh 44 and mHTT CaM bind 6.
Screening CCCn1c(C(=O)NCC2CCCO2)cc2sc(Br)cc21 (stereo not given) returned Pf apPOL inh -4 and mHTT CaM bind 60*.
For O=C1C(c2ccc(Cl)cc2)N(C2CCCC2)C(=O)CN1C1CCCC1 (stereo not given) the results were Pf apPOL inh -9 and mHTT CaM bind 13.
Cc1cccc(N2CCN(C/C=C/c3ccccc3[N+](=O)[O-])CC2)c1C was read as Pf apPOL inh -6 and mHTT CaM bind 66*.
For CCOc1ccccc1NC(=O)CCN1CCN(C2c3ccccc3-c3ccccc32)CC1 the results were Pf apPOL inh 0 and mHTT CaM bind 57*.
For CCOc1ccc(N=c2scc(-c3ccccc3)n2CCO)cc1 the results were Pf apPOL inh -3 and mHTT CaM bind 35.
O=C(CCC1CCCC1)N1CCC(Nc2cccnc2)C1 (stereo not given) was read as Pf apPOL inh 67* and mHTT CaM bind -2.
`O=S(=O)(Nc1cc(Cl)ccc1Cl)c1cccs1` gave mHTT CaM bind -5.
COc1ccc(-c2noc(C3CCN(CC(=O)Nc4ccc5c(c4)CCC5)CC3)n2)cc1 was read as Pf apPOL inh -2 and mHTT CaM bind -4.
For COc1ccc(C2=NC3(CCCCC3)NC(c3ccccc3O)C2)cc1 (stereo not given) the results were Pf apPOL inh -4 and mHTT CaM bind 59*.
`Cc1onc(-c2c(Cl)cccc2Cl)c1C(=O)On1c(-c2ccccc2)nc2ccccc2c1=O` gave Pf apPOL inh -3.
COc1ccc(C2(CC(=O)O)CCOC(C)(C)C2)cc1 (stereo not given) was read as Pf apPOL inh 26 and mHTT CaM bind -5.
For O=C(O)c1ccc(-n2c(/C=C/c3ccc([N+](=O)[O-])cc3)nc3ccccc3c2=O)cc1 the results were Pf apPOL inh -5 and mHTT CaM bind -6.
COc1ccc(Br)cc1C=C1Oc2c(ccc3c2CN(Cc2ccccn2)CO3)C1=O was read as Pf apPOL inh -197 and mHTT CaM bind 100*.
Screening CC(C)(C)C1CCc2onc(C(=O)Nc3cc(Cl)ccc3O)c2C1 (stereo not given) returned Pf apPOL inh -5 and mHTT CaM bind 61*.
`C=C(C)C#CCN1CCCCC1` gave mHTT CaM bind -3.
`O=C(c1sc2ccccc2c1Cl)n1cc(Cl)cn1` gave Pf apPOL inh 2 and mHTT CaM bind -5.
